# Experimental data as given in the supplement of paper PMC12282887.
# ± gives the standard deviation of the averaged measurements.
# Key:
# Test in all cases: promoter activity interaction Z-score (Lux/OD deviation from empty-vector control); higher = stronger promoter induction by the compound
# [1] = tested on: E. coli BW25113 acrABp lux reporter
# In short: (§1)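 E. coli BW25113 luxCDABE reporter strains grew at 37°C in 40 µl LB Lennox in 384-well plates, with OD600 and luminescence read every 30 min for 12 h. After integration over 0–8 h for wild type or 1–9 h for deletion strains, wells under 10% of the median growth value were removed. Each score is the Z-transformed residual of growth-normalised luminescence fitted against a control.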
# [2] = tested on: E. coli BW25113 micFp lux reporter
# In short: as §1
# [3] = tested on: E. coli BW25113 ompFp lux reporter
# In short: as §1
# [4] = tested on: E. coli BW25113 robp lux reporter
# In short: as §1
# [5] = tested on: E. coli BW25113 soxSp lux reporter
# In short: as §1
# [6] = tested on: E. coli BW25113 tolCp lux reporter
# In short: as §1
# [7] = 0.056 µg/ml, genetic background: wild type
# [8] = 0.056 µg/ml, genetic background: ΔmarA
# [9] = 0.056 µg/ml, genetic background: Δrob
# [10] = 0.056 µg/ml, genetic background: ΔsoxS
# [11] = 0.11 µg/ml, genetic background: wild type
# [12] = 0.11 µg/ml, genetic background: ΔmarA
# [13] = 0.11 µg/ml, genetic background: Δrob
# [14] = 0.11 µg/ml, genetic background: ΔsoxS
# [15] = 0.22 µg/ml, genetic background: wild type
# [16] = 0.22 µg/ml, genetic background: ΔmarA
# [17] = 0.22 µg/ml, genetic background: Δrob
# [18] = 0.22 µg/ml, genetic background: ΔsoxS
# [19] = 0.44 µg/ml, genetic background: wild type
# [20] = 0.44 µg/ml, genetic background: ΔmarA
# [21] = 0.44 µg/ml, genetic background: Δrob
# [22] = 0.44 µg/ml, genetic background: ΔsoxS
compound,measurement,setting,value
CN(C)[C@@H]1C(O)=C(C(N)=O)C(=O)[C@@]2(O)C(O)=C3C(=O)c4c(O)cccc4[C@@](C)(O)[C@H]3C[C@@H]12 [Tetracycline],promoter activity interaction Z-score,[1]; [7],0.26 ± 0.44
same,promoter activity interaction Z-score,[1]; [8],0.996 ± 0.81
same,promoter activity interaction Z-score,[1]; [9],-0.021 ± 0.06
same,promoter activity interaction Z-score,[1]; [10],-0.156 ± 0.057
same,promoter activity interaction Z-score,[1]; [11],0.439 ± 0.11
same,promoter activity interaction Z-score,[1]; [12],0.363 ± 1.1
same,promoter activity interaction Z-score,[1]; [13],0.655 ± 0.19
same,promoter activity interaction Z-score,[1]; [14],0.643 ± 0.026
same,promoter activity interaction Z-score,[1]; [15],1.07 ± 0.24
same,promoter activity interaction Z-score,[1]; [16],-0.35 ± 0.28
same,promoter activity interaction Z-score,[1]; [17],1.78 ± 0.42
same,promoter activity interaction Z-score,[1]; [18],1.59 ± 0.34
same,promoter activity interaction Z-score,[1]; [19],2.18 ± 0.16
same,promoter activity interaction Z-score,[1]; [20],-1.42 ± 0.33
same,promoter activity interaction Z-score,[1]; [21],5.96
same,promoter activity interaction Z-score,[1]; [22],-1.22
same,promoter activity interaction Z-score,[2]; [7],1.46 ± 0.49
same,promoter activity interaction Z-score,[2]; [8],0.0522 ± 0.015
same,promoter activity interaction Z-score,[2]; [9],-0.0785 ± 0.057
same,promoter activity interaction Z-score,[2]; [10],0.373 ± 0.06
same,promoter activity interaction Z-score,[2]; [11],2.61 ± 0.64
same,promoter activity interaction Z-score,[2]; [12],0.188 ± 0.14
same,promoter activity interaction Z-score,[2]; [13],0.177 ± 0.19
same,promoter activity interaction Z-score,[2]; [14],1.44 ± 0.23
same,promoter activity interaction Z-score,[2]; [15],3.37 ± 0.62
same,promoter activity interaction Z-score,[2]; [16],0.403 ± 0.2
same,promoter activity interaction Z-score,[2]; [17],0.131 ± 0.15
same,promoter activity interaction Z-score,[2]; [18],1.86 ± 0.2
same,promoter activity interaction Z-score,[2]; [19],0.313 ± 0.3
same,promoter activity interaction Z-score,[2]; [20],0.3 ± 0.28
same,promoter activity interaction Z-score,[2]; [21],-0.128 ± 0.088
same,promoter activity interaction Z-score,[2]; [22],-0.349 ± 0.37
same,promoter activity interaction Z-score,[3]; [7],1.85 ± 1.5
same,promoter activity interaction Z-score,[3]; [8],1.72 ± 1.3
same,promoter activity interaction Z-score,[3]; [9],1.96 ± 1.3
same,promoter activity interaction Z-score,[3]; [10],0.631 ± 0.11
same,promoter activity interaction Z-score,[3]; [11],2.68 ± 1
same,promoter activity interaction Z-score,[3]; [12],2.53 ± 0.79
same,promoter activity interaction Z-score,[3]; [13],2.36 ± 0.4
same,promoter activity interaction Z-score,[3]; [14],2.15 ± 1
same,promoter activity interaction Z-score,[3]; [15],1.98 ± 0.54
same,promoter activity interaction Z-score,[3]; [16],1.86 ± 0.28
same,promoter activity interaction Z-score,[3]; [17],1.26 ± 0.07
same,promoter activity interaction Z-score,[3]; [18],2.71 ± 0.19
same,promoter activity interaction Z-score,[3]; [19],-0.73 ± 0.18
same,promoter activity interaction Z-score,[3]; [20],-1.97 ± 1.1
same,promoter activity interaction Z-score,[3]; [22],-3.24
same,promoter activity interaction Z-score,[4]; [7],0.998 ± 1.4
same,promoter activity interaction Z-score,[4]; [8],0.179 ± 0.2
same,promoter activity interaction Z-score,[4]; [9],0.105 ± 0.73
same,promoter activity interaction Z-score,[4]; [10],-0.0139 ± 0.3
same,promoter activity interaction Z-score,[4]; [11],1.13 ± 0.42
same,promoter activity interaction Z-score,[4]; [12],-0.0571 ± 0.62
same,promoter activity interaction Z-score,[4]; [13],0.458 ± 0.4
same,promoter activity interaction Z-score,[4]; [14],0.51 ± 0.84
same,promoter activity interaction Z-score,[4]; [15],-0.261 ± 0.053
same,promoter activity interaction Z-score,[4]; [16],-0.985 ± 0.35
same,promoter activity interaction Z-score,[4]; [17],0.638 ± 0.37
same,promoter activity interaction Z-score,[4]; [18],0.945 ± 1.1
same,promoter activity interaction Z-score,[4]; [19],-1.59 ± 0.88
same,promoter activity interaction Z-score,[4]; [20],-2.19 ± 0.95
same,promoter activity interaction Z-score,[4]; [22],-2.66 ± 0.43
same,promoter activity interaction Z-score,[5]; [7],0.151 ± 0.19
same,promoter activity interaction Z-score,[5]; [8],0.0648 ± 0.063
same,promoter activity interaction Z-score,[5]; [9],-0.00055 ± 0.21
same,promoter activity interaction Z-score,[5]; [10],-0.162 ± 0.37
same,promoter activity interaction Z-score,[5]; [11],0.728 ± 0.037
same,promoter activity interaction Z-score,[5]; [12],0.346 ± 0.055
same,promoter activity interaction Z-score,[5]; [13],0.252 ± 0.33
same,promoter activity interaction Z-score,[5]; [14],0.493 ± 0.026
same,promoter activity interaction Z-score,[5]; [15],1.18 ± 0.3
same,promoter activity interaction Z-score,[5]; [16],0.609 ± 0.14
same,promoter activity interaction Z-score,[5]; [17],0.598 ± 0.38
same,promoter activity interaction Z-score,[5]; [18],1.26 ± 0.17
same,promoter activity interaction Z-score,[5]; [19],1.56 ± 0.18
same,promoter activity interaction Z-score,[5]; [20],1.47 ± 0.25
same,promoter activity interaction Z-score,[5]; [21],1.46 ± 1
same,promoter activity interaction Z-score,[5]; [22],0.966 ± 0.8
same,promoter activity interaction Z-score,[6]; [7],0.446 ± 0.25
same,promoter activity interaction Z-score,[6]; [8],0.201 ± 0.44
same,promoter activity interaction Z-score,[6]; [9],0.673 ± 1.5
same,promoter activity interaction Z-score,[6]; [10],-0.654 ± 0.27
same,promoter activity interaction Z-score,[6]; [11],1.04 ± 0.64
same,promoter activity interaction Z-score,[6]; [12],0.0643 ± 0.81
same,promoter activity interaction Z-score,[6]; [13],0.925 ± 0.084
same,promoter activity interaction Z-score,[6]; [14],-0.579 ± 0.46
same,promoter activity interaction Z-score,[6]; [15],1.19 ± 1.5
same,promoter activity interaction Z-score,[6]; [16],1.09 ± 0.74
same,promoter activity interaction Z-score,[6]; [17],1.09 ± 0.63
same,promoter activity interaction Z-score,[6]; [18],0.351 ± 1.5
same,promoter activity interaction Z-score,[6]; [19],-0.0424 ± 0.045
same,promoter activity interaction Z-score,[6]; [20],1.29 ± 2
same,promoter activity interaction Z-score,[6]; [21],1.15 ± 0.23
same,promoter activity interaction Z-score,[6]; [22],0.632 ± 1.4
